# From PubChem BioAssay
# System: Fibrinogen (Alexa647-labelled)
# Assay: Alexa647-fibrinogen binding to printed small molecules – biochemical, small-molecule microarray, 635/667 nm fluorescence, artefact control for SMM control-protein annotation, profiling panel (AID 1131);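 note: z-score merges 667 nm fluorescence with per-spot signal-to-noise over triplicate slides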
# Conditions: fibrinogen-A647 binding fluorescence, higher = more signal
row,SMILES,composite z-score
1,CC#CC(=O)Oc1ccccc1C=CC(=O)OCC,-0.0002
2,CC(C)CNC(=O)[C@@]1(Cc2ccccc2I)c2ccccc2C(=O)N(C2CCCCC2)[C@H]1c1ccc(CO)cc1,0.348
3,O=C(c1ccccc1)N1C(=O)[C@]2(COC(c3ccc(OCCCO)cc3)=N2)Cc2ccccc21,0.988
4,CC(C)(C)OC(=O)CC[C@]1(C(=O)N2CCOCC2)N=C(c2ccc(OCCCO)cc2)O[C@H]1c1ccccc1N=[N+]=[N-],0.946
5,COCCOC(=O)N1C(=O)[C@@]2(c3cc(C#CCC(C(=O)OC)C(=O)OC)ccc31)[C@H](c1ccccc1OCCO)N1[C@H](c3ccccc3)[C@H](c3ccccc3)OC(=O)[C@H]1[C@@H]2C(=O)NC[C@H](O)c1ccccc1,0.749
6,COCCCNC(=O)[C@]1(CCC(=O)OC(C)(C)C)N=C(c2ccc(OCCCO)cc2)O[C@@H]1c1ccccc1CN=[N+]=[N-],0.197
7,CCOC(=O)C1=C[C@@H](C(C)(C)C)N(S(=O)(=O)c2ccc(C)cc2)[C@H]1c1ccc(F)cc1,0.939
8,COc1cc(NN2C(C(O)c3ccco3)C=CC3C(=O)N(c4ccccc4)C(=O)C32)cc(OC)c1OC (stereo not given),-0.0129
9,CCC(CC)C(O)C1C=CC2C(=O)NC(=O)C2N1Nc1ccc(Cl)cc1Cl (stereo not given),0.952
10,CCCC[C@H]1OB(O)C[C@H]2C1=C(COC)Cn1c(=O)n(-c3ccccc3)c(=O)n12,0.4
11,C=C(COC)/C(=C/C[C@@H](OC(C)=O)c1ccc(OCCO)cc1)c1cnc2ccccc2c1,0.869
12,CN(C)C(=O)[C@@]1(CCS(=O)(=O)c2ccccc2)COC(c2ccc(OCCCO)cc2)=N1,0.993
13,CCCCCCc1nc(-c2ccc(OC)nc2)cc2c1[Si](C(C)C)(C(C)C)O[C@H]2c1ccccc1,-0.51
14,O=C(CS)NCCCCCCNC(=O)[C@@H]1C[C@@H]2C(=O)N[C@@H](Cc3ccccc3)C(=O)N2[C@@H]1c1cccc(OCCO)c1,0.54
15,COC(=O)[C@@]1(Cc2ccc(OC)cc2)[C@H]2c3cc(C(=O)N(C)C)n(Cc4ccc(S(C)(=O)=O)cc4)c3C[C@H]2CN1C(=O)c1ccccc1,0.849
16,O=C1C[C@@](C(=O)NC2CC2)(c2ccc([N+](=O)[O-])cc2)[C@@H](c2ccc(CO)cc2I)N1C1CCCCC1,0.895
17,CN1C=C(C(=O)OCCS(C)(=O)=O)C(C(=O)OCCS(C)(=O)=O)=CC(c2ccc(CO)cc2)=CC1C1CC1 (stereo not given),0.28
18,O=C1NC(=O)C2C1C=CC(C(O)c1cc(C(F)(F)F)cc(C(F)(F)F)c1)N2Nc1ccccn1 (stereo not given),0.604
19,CN(C)CCCCCCNC(=O)[C@@H]1C[C@@H]2C(=O)N[C@@H](Cc3ccccc3)C(=O)N2[C@@H]1c1ccc(O)cc1,0.493
20,Cc1nc2cc(Br)ccc2c(=O)o1,0.0814
21,O=C(NC1CC1)[C@@H]1c2ccccc2C(=O)N(Cc2ccccc2Cl)[C@H]1c1ccc(CO)cc1,0.57
22,O[C@@H](Cc1ccccc1)[C@H]1C2C=CCCC=C2CN1Cc1cccc(Cl)c1 (stereo not given in full),0.675
23,COCCOC(=O)N1C(=O)[C@@]2(c3cc(C#CCNC(N)=O)ccc31)[C@H](C(=O)N1CCN(c3ncccn3)CC1)[C@H]1C(=O)O[C@H](c3ccccc3)[C@H](c3ccccc3)N1[C@@H]2c1ccc(OCCO)cc1,0.931
24,COCCOC(=O)N1C(=O)[C@@]2(c3cc(C#CCNC(N)=O)ccc31)[C@H](C(=O)Nc1nc3ccccc3s1)[C@H]1C(=O)O[C@H](c3ccccc3)[C@H](c3ccccc3)N1[C@@H]2c1ccc(OCCO)cc1,0.901
25,CC(C)C(O)C1C=CC2C(=O)N(c3ccccc3)C(=O)C2N1Nc1ccc([N+](=O)[O-])cc1 (stereo not given),0.954
26,CCOC(=O)C[C@H]1[C@H](OC(=O)c2ccccc2-c2ccccc2)[C@@H](NC(=O)CC(C)C)c2cc(OCCCO)ccc2N1C(=O)Cc1ccc(OC)cc1,0.522
27,C=C(CCCC)/C(=C/C[C@H](OC(C)=O)c1ccccc1OCCO)c1cc(C(=O)OC)ccc1OC,-0.438
28,C=CCC(OC(C)=O)[C@@H]1[C@@H](N(Cc2ccc(-c3ccccc3)cc2)C(=O)Cc2ccc(OC)cc2)c2cc(OCCCO)ccc2N1C(=O)Cc1ccc2ccccc2c1 (stereo not given in full),0.389
29,COc1ccc(CCNC(=O)[C@@]2(Sc3ccc(C)cc3)CC(=O)N(C3Cc4ccccc4C3)[C@@H]2c2ccc(CO)cc2I)cc1,-0.716
30,COC(=O)[C@@]1(Cc2ccccc2)N=C(c2ccc(OCCCO)cc2)O[C@H]1c1ccccc1,-0.381
